Results: PubChem BioAssay
Calls of active or inactive are those of the source.

Columns and labels:
[1] = binders of probe aFSTL3 on microarray, primary screen, stem cell growth factor project, biochemical, small-molecule microarray, fluorescence 635/667 (AID 1064); conditions: higher = more signal;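 note: measures binding of the biotinylated anti-FSTL3 antibody to printed compounds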
[2] = binders from COS7 lysate, DM2A8 probe, primary screen, torsin A project, cell lysate, small-molecule microarray, fluorescence 635/667 (AID 1065); conditions: higher = more signal, COS7 lysate expressing mutant human TOR1A
[3] = binders of probe aFGF2 on microarray, primary screen, stem cell growth factor project, biochemical, small-molecule microarray, fluorescence 635/667 (AID 1067); conditions: higher = more signal;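 note: measures binding of biotinylated aFGF2 protein to printed compounds on slides; z-score merges feature fluorescence and signal-to-noise across triplicate slides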
[4] = binders of probe aFGF10 on microarray, primary screen, stem cell growth factor project, biochemical, small-molecule microarray, fluorescence 635/667 (AID 1071); conditions: higher = more signal;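 note: score merges 667 nm spot intensity and signal to noise from triplicate slides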
[5] = target: Neurogenic locus notch homolog protein 2 (Homo sapiens) (UniProt Q04721); assay: Notch2 binders on small-molecule microarrays, primary screen, biochemical, small-molecule microarray, 635 nm fluorescence, stem cell growth factors (AID 1073); conditions: Notch2 binding, higher = more signal
[6] = target: Pro-neuregulin-1, membrane-bound isoform (Homo sapiens) (UniProt Q02297); assay: NRG1 binders on small-molecule microarrays, primary screen, psychiatric disease protein project, biochemical, small-molecule microarray, fluorescence 635/667 (AID 1075); conditions: NRG1 binding, 635 nm fluorescence, higher = more signal;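 note: score combines 667 nm spot fluorescence with signal to noise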
[7] = tested on: Neuregulin-1 EGF-like domain; assay: binders of neuregulin-1 EGF-like domain, primary screen, biochemical, small-molecule microarray, 635 nm fluorescence (AID 1081); conditions: small-molecule microarray binding, higher = more signal;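 note: binding of the protein to compounds printed on small-molecule microarray slides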
[8] = FRG1 promoter luciferase signal modulators, primary screen, FRG1 inhibition for FSHD, cell-based, C2C12 myotubes, firefly/Renilla luciferase, luminescence (AID 1084); conditions: higher = more signal, called active from +8 up or from −8 down
[9] = binders of probe aFST on microarray, primary screen, stem cell growth factor project, biochemical, small-molecule microarray, fluorescence 635/667 (AID 1086); conditions: higher = more signal;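 note: score merges 667 nm fluorescence with signal-to-noise of each printed compound spot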
[10] = binders of probe aHhip on microarray, primary screen, stem cell growth factor project, biochemical, small-molecule microarray, fluorescence 635/667 (AID 1087); conditions: higher = more signal;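 note: score merges spot fluorescence at 667nm with spot signal to noise ratio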
[11] = tested on: PRMT1 (protein arginine N-methyltransferase 1); assay: PRMT1 binders on small-molecule microarrays, primary screen, biochemical, small-molecule microarray, 635 nm fluorescence (AID 1088); conditions: small-molecule microarray binding, higher = more signal;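 note: binding of Prmt1 protein to compounds spotted on small-molecule microarray slides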
[12] = yeast growth modulation, basal conditions, primary screen, YJM789 clinical isolate, OD600, 24 h (AID 1089);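 note: growth of clinical yeast isolate S. cerevisiae YJM 789 seeded 1000 cells per well; test concentration not given here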; conditions: S. cerevisiae YJM789 growth, higher = more signal, called active from +8 up or from −8 down
[13] = fission yeast growth modulation, primary screen, strain 972, OD600, 24 h, no modulator (AID 1090);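 note: basal condition with compound alone and no growth modifier present; test concentration not given here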; conditions: S. pombe 972 growth, higher = more signal, called active from +8 up or from −8 down
[14] = S. cerevisiae growth modulation with rapamycin, primary screen, strain BY4716, OD600, 96 h (AID 1091); conditions: higher = more signal, called active from +8 up or from −8 down; note: test concentration not given here
[15] = target: Torsin-1A-interacting protein 2 (Homo sapiens) (UniProt Q8NFQ8); assay: LULL1 binders on small-molecule microarray, primary screen, cell lysate, human LULL1 lysate, 635/667 nm fluorescence (AID 1092); conditions: hLULL1 lysate binding, 635 nm fluorescence, higher = more signal;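 note: probe is lysate of COS7 cells overexpressing human LULL1; score merges per-feature 667 nm fluorescence with signal-to-noise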
[16] = E. coli growth modulation, two-sided OD650, primary screen, E. coli filamentation project, strain DRC41, 24 h (AID 1093); conditions: OD650, 24 h, higher = more signal, called active from +8 up or from −8 down;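 note: MC1000 strain lacking acrAB efflux and sulA so SOS filamentation is blocked; test concentration not given here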
[17] = small-molecule microarray binders of probe aLefty2, primary screen, biochemical, biotinylated probe, 635/667 nm fluorescence (AID 1094); conditions: higher = more signal;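 note: score merges spot fluorescence near 667 nm with spot signal-to-noise ratio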
[18] = tested on: Noggin (protein binding on small-molecule microarray); assay: Noggin binders on small-molecule microarray, primary screen, biochemical, 635/667 nm fluorescence (AID 1095); conditions: 635 nm fluorescence, higher = more signal;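 note: score merges 667 nm feature fluorescence with signal to noise over triplicate slides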
[19] = target: Neurogenic locus notch homolog protein 3 (Homo sapiens) (UniProt Q9UM47); assay: NOTCH3 binders on small-molecule microarray, primary screen, biochemical, 635/667 nm fluorescence (AID 1096); conditions: NOTCH3 binding, 635 nm fluorescence, higher = more signal
[20] = small-molecule microarray binders of probe aEGFR, primary screen, biochemical, biotinylated probe, 635/667 nm fluorescence (AID 1097); conditions: higher = more signal;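 note: probe is a biotinylated anti-EGFR antibody binding compounds printed on slides; score combines fluorescence near 667 nm and signal to noise of each spot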

Sequence of Torsin-1A-interacting protein 2 (Homo sapiens) (Q8NFQ8 whole entry, looked up): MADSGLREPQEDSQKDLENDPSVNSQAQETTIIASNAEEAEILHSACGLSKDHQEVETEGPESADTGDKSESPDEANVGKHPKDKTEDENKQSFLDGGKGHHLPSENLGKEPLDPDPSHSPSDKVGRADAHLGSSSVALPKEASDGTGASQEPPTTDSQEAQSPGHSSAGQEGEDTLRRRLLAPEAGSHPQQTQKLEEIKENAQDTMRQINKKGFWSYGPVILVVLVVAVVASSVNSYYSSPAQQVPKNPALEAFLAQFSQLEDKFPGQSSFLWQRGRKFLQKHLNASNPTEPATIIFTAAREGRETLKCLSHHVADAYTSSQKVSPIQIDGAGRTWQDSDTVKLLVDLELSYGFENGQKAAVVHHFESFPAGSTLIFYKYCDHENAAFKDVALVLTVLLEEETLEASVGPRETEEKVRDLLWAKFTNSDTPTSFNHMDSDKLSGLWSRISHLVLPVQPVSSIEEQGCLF
Sequence of Pro-neuregulin-1, membrane-bound isoform (Homo sapiens) (Q02297 whole entry, looked up, the tested form may be a part, canonical isoform): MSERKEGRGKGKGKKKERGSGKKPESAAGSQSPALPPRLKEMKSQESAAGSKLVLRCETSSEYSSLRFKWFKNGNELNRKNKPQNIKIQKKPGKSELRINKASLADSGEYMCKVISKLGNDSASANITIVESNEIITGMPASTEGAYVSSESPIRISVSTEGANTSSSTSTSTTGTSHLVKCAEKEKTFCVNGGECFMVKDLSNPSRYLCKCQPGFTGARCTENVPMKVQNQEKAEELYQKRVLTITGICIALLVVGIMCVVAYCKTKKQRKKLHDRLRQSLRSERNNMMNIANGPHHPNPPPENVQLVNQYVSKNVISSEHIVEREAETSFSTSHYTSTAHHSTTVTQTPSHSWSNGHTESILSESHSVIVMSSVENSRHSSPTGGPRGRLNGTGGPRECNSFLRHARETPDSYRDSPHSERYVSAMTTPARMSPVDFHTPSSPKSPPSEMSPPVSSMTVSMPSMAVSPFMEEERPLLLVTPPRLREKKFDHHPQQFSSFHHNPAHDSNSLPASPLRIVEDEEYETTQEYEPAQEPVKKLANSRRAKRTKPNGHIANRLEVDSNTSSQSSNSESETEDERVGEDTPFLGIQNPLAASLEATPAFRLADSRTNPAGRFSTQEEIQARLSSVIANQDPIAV
Sequence of Neurogenic locus notch homolog protein 3 (Homo sapiens) (Q9UM47 whole entry, looked up): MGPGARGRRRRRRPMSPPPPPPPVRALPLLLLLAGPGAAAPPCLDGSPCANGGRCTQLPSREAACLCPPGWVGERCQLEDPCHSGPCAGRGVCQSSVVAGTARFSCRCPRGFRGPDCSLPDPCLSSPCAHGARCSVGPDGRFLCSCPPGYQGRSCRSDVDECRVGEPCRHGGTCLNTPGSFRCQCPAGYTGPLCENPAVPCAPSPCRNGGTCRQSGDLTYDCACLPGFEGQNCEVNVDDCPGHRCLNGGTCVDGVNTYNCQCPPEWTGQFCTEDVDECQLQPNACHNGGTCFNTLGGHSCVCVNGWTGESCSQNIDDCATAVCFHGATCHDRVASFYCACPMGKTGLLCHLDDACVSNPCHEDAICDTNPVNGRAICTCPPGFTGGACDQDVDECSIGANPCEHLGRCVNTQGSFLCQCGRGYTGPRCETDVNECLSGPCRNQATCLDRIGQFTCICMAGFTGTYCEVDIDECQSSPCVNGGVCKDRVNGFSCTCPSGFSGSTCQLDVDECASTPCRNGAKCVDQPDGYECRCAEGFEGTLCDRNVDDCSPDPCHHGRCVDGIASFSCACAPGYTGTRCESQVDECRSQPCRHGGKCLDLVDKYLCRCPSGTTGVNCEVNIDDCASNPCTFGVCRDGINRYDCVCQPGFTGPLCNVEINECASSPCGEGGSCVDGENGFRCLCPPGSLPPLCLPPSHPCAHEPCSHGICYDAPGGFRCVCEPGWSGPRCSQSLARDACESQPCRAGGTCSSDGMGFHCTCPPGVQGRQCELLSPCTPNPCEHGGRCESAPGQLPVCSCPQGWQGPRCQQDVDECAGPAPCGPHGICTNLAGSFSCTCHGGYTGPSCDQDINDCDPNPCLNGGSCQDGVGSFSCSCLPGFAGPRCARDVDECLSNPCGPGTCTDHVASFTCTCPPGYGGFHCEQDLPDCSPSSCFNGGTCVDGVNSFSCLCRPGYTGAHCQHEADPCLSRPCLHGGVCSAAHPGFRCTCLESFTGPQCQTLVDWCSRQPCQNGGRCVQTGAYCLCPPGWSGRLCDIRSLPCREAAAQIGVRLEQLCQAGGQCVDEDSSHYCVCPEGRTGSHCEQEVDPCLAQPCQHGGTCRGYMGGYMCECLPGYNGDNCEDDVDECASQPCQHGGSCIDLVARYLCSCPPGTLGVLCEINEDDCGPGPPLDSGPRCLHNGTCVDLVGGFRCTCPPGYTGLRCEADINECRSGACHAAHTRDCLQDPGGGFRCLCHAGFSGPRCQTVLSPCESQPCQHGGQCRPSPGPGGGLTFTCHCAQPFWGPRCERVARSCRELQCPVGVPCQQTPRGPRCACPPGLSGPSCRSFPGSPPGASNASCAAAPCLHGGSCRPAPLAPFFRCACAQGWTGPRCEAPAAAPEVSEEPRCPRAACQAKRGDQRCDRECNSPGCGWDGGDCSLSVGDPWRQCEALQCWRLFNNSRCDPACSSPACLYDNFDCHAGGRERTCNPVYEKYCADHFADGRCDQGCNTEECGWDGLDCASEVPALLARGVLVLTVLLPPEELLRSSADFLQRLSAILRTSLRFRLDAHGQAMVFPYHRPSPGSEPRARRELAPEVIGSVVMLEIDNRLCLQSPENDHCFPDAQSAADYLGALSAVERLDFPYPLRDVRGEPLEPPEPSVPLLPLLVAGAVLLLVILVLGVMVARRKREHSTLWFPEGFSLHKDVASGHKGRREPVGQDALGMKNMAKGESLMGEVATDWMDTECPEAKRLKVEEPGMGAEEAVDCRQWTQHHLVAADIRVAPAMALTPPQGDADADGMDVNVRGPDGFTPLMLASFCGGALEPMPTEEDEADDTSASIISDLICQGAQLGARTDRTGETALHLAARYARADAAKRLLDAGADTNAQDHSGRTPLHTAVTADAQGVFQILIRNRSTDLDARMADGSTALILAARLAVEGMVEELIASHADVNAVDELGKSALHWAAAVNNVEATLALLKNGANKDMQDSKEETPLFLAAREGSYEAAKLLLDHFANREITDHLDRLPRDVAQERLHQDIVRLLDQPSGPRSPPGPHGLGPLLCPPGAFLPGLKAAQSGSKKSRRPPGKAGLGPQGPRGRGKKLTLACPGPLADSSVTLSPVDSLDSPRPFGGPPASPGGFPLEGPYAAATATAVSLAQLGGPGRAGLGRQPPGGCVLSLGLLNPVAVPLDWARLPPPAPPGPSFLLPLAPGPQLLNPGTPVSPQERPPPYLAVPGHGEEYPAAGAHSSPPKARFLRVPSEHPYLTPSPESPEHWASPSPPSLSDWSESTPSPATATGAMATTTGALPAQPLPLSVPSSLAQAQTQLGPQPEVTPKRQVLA

Row | Structure (SMILES) | composite z-score [1] | composite z-score [2] | composite z-score [3] | composite z-score [4] | composite z-score [5] | composite z-score [6] | composite z-score [7] | z-score [8] | composite z-score [9] | composite z-score [10] | composite z-score [11] | z-score [12] | z-score [13] | z-score [14] | composite z-score [15] | z-score [16] | composite z-score [17] | composite z-score [18] | composite z-score [19] | composite z-score [20]
1 | COC(=O)c1cn(C[C@@H](Cc2ccccc2)NC(=O)N[C@H](CO)CCc2oc(C(C)=O)c(C(=O)OC)c2C(=O)OC)nn1 | -0.695 | 0.603 | -0.0602 | 0.757 | 0.5 | 0.165 | 1.21 | -0.776 (inactive) | 0.232 | 0.0274 | 0.999 | 0.0017 (inactive) | -0.814 (inactive) | -0.338 (inactive) | 0.985 | 1.01 (inactive) | -0.147 | 0.921 | 1.06 | 0.084
2 | O=C(N1CCCCC1)[C@@]1(CCS(=O)(=O)c2ccccc2)COC(c2ccc(OCCCO)cc2)=N1 | 1.02 | 1.92 | 0.237 | 0.253 | 1.03 | 1.06 | 1.32 | -3.51 (inactive) | 0.937 | 0.0972 | 1.54 | -0.612 (inactive) | -1.25 (inactive) | -0.0556 (inactive) | 2.84 | 1.23 (inactive) | 0.369 | 1.04 | 0.841 | 0.219
3 | COc1ccc(NC(=O)O[C@H]2[C@H](OC(=O)Nc3ccccc3)[C@@H](OC(=O)Nc3ccccc3)[C@@H](OC)O[C@@H]2CO)cc1 | -0.279 | 0.672 | -0.017 | 1.27 | 0.754 | 1.6 | 1.26 | 0.329 (inactive) | 0.23 | -0.0618 | 1.55 | 2.09 (inactive) | -0.0554 (inactive) | -0.758 (inactive) | 3.27 | -0.633 (inactive) | -0.0666 | 1.62 | 0.822 | -0.0054
4 | Cc1ccccc1C(O)C1C=CC2C(=O)N(C)C(=O)C2N1N(c1ccccc1)c1ccccc1 (stereo not given) | 1.01 | -0.038 | 0.149 | 0.113 | 0.483 | -0.53 | -0.878 | -0.0079 (inactive) | 0.606 | 0.0077 | -0.437 | 0.787 (inactive) | 0.503 (inactive) | 0.753 (inactive) | -0.604 | -0.717 (inactive) | 0.756 | -0.177 | -0.899 | 0.409
5 | COC(=O)c1c2oc(c1C(=O)OC)C(=O)N(Cc1ccccc1)Cc1cn(nn1)C[C@H](Cc1ccccc1)NC(=O)N[C@H](CO)CC2 | -0.462 | -0.277 | -0.105 | 0.138 | -0.0194 | 0.229 | 1.1 | -0.736 (inactive) | 0.0118 | 0.0092 | 0.707 | -3.16 (inactive) | -1.15 (inactive) | 0.0108 (inactive) | 1.69 | 0.101 (inactive) | -0.256 | 0.698 | 0.43 | -0.11
6 | CC(C)Cc1ccc(CN2CC[C@@H](NC(=O)Nc3ccccc3)C2)cc1 | -0.0474 | -0.0461 | -0.173 | 0.118 | -0.3 | -0.54 | -0.0603 | -0.445 (inactive) | -0.275 | 0.0505 | -0.785 | -21.2 (active) | -21.2 (active) | -4.26 (inactive) | -0.389 | -0.817 (inactive) | -0.138 | -0.0751 | -0.963 | -0.0214
7 | COCCCNC(=O)[C@]1(CCS(=O)(=O)c2ccccc2)N=C(c2ccc(OCCCO)cc2)O[C@@H]1c1ccccc1N=[N+]=[N-] | 1.42 | 0.769 | 0.263 | 1.11 | 0.984 | 0.977 | 1.01 | 4.31 (inactive) | 1.98 | -0.202 | 1.38 | 0.371 (inactive) | 0.61 (inactive) | 3.42 (inactive) | 2.93 | 0.464 (inactive) | 0.106 | -0.122 | 0.349 | 0.287
8 | C=CC[C@@]1(C(=O)N2CCOCC2)N=C(c2ccc(OCCCO)cc2)O[C@@H]1c1ccccc1CN=[N+]=[N-] | -0.0448 | 0.326 | 0.141 | 1.01 | 1.62 | 1.53 | 1.15 | -1.21 (inactive) | 1.17 | 0.0722 | 1.56 | 0.0366 (inactive) | 0.472 (inactive) | -0.74 (inactive) | 3.28 | 0.0893 (inactive) | 0.691 | 0.355 | 1.09 | 0.776
9 | CCOC(=O)C[C@H]1[C@H](OC(=O)c2cc3ccccc3oc2=O)[C@@H](NC(=O)c2ccc(-c3ccccc3)cc2)c2cc(OCCCO)ccc2N1C(=O)c1ccc2ccccc2n1 | -0.494 | 0.804 | -0.0563 | 0.684 | 0.652 | 0.751 | 1.03 | -0.185 (inactive) | 0.619 | -0.0994 | 1.25 | 0.443 (inactive) | 0.394 (inactive) | 1.14 (inactive) | 1.92 | -0.0642 (inactive) | -0.084 | 0.873 | 1.05 | -0.0531
10 | COc1ccc([Si](C)(C)[C@@H]2[C@@H](CCn3cc([C@H](O)c4ccccc4)nn3)O[C@]3(C(=O)N(Cc4ccc(N5CCC5=O)cc4)c4ccccc43)[C@H]2C)cc1 | 0.554 | -0.163 | -0.164 | -0.127 | -0.564 | 0.189 | 0.142 | -0.96 (inactive) | -0.201 | -0.503 | 0.0655 | 0.297 (inactive) | 0.375 (inactive) | 3.51 (inactive) | 0.309 | 0.705 (inactive) | -0.177 | 1.13 | -0.231 | -0.313
